A short description of experiment [1]: BSK_BT_PBMCCytotoxicity: PBMC Cytotoxicity Assessment in the BioMAP Diversity Plus: BT Assay (AID 2284225).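 Further: PBMC viability measured by Alamar Blue dye reduction fluorescence.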 The following applies: primary human B cells with PBMC. The gist of the method: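 Viability by Alamar Blue reduction (6 h, ex/em 546/580 nm) after 90 h culture of SEB/TSST-1-activated PBMC (20 ng/mL each) given compound 1 h before activation. DMSO served as baseline for curve fitting.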

Read-out in experiment [2]: Secreted IgG (sIgG), gene 3500
Kind of experiment: BSK_BT_sIgG: BioMAP Diversity Plus: BT Assay for Secreted IgG (sIgG) Biomarker Activity (AID 2284226). To be noted: primary human B cells with PBMC. The gist of the method:
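Cells (B cells with peripheral blood mononuclear cells) are dosed, cultured 24 h, then supernatant IgG is measured by ELISA. DMSO serves as negative control; curves are fitted for signal increase.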

A short description of experiment [3]: BSK_BT_Bcell_Proliferation: Viability Assessment in the BioMAP Diversity Plus: BT Assay for B cell Proliferation (AID 2284227). The following applies: primary human B cells with PBMC. The method, boiled down:
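SRB-based protein staining (0.1% SRB after 10% TCA fixation, 560 nm) quantifies proliferation in human B cells co-cultured with PBMC, 72 h post-dosing, with signal gain scored relative to DMSO negative control.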

Read-out in experiment [4]: Interleukin 6 (IL6), IL6 (gene 3569)
Description: BSK_BT_xIL6: BioMAP Diversity Plus: BT Assay for Interleukin 6 (IL6) Biomarker Activity (AID 2284228). To be noted: primary human B cells with PBMC. The method, boiled down: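 IL-6 secretion measured (Luminex xMAP) in human primary B cell + PBMC co-culture at 24 h of chemical exposure; DMSO served as negative control and activity baseline, with curves fitted for increase.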

Read-out in experiment [5]: Interleukin 17A (IL17A), IL17A (gene 3605)
Kind of experiment: BSK_BT_xIL17A: BioMAP Diversity Plus: BT Assay for Interleukin 17A (IL17A) Biomarker Activity (AID 2284229). To be noted: primary human B cells with PBMC. The gist of the method:
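Human primary B cells plus PBMC, treated 24 h with chemicals; supernatant IL-17A quantified on Luminex xMAP beads. Gain of signal over DMSO control scored as activity.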

Read-out in experiment [6]: Tumor necrosis factor (Homo sapiens) (UniProt P01375)
Kind of experiment: BSK_BT_xTNFa: BioMAP Diversity Plus: BT Assay for Tumor necrosis factor alpha (TNF-alpha) Biomarker Activity (AID 2284230). The following applies: primary human B cells with PBMC. The gist of the method:
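Compounds were added to a B cell plus PBMC co-culture, and after 24 h secreted TNF-alpha was quantified with Luminex xMAP technology, with responses fitted upward from the DMSO control.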

Read-out in experiment [7]: Vascular cell adhesion molecule 1 (VCAM1), VCAM1 (gene 7412)
Description: BSK_MyoF_VCAM1: BioMAP Diversity Plus: MyoF Assay for Vascular cell adhesion molecule 1 (VCAM1) Biomarker Activity (AID 2284231). The following applies: primary human lung fibroblasts. The gist of the method:
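VCAM-1 levels, lung fibroblasts, ELISA, 24 h exposure, increase scored relative to DMSO.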

Experiment [8] in a line: TAMU_PeakParms_SingleDonor1434_Chronotropy: Texas A&M University (TAMU) 1.5-hr Human Induced Pluripotent Stem Cell (iPSC)-derived Cardiomyocytes Calcium (Ca+2) Flux Assay for Cardiotoxicity: Chronotropy (changes in peak frequency) (AID 2284217). To be noted: actives raise or lower the signal. The gist of the method: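 Beat frequency of single-donor iPSC cardiomyocytes was recorded through a calcium-sensitive dye 1.5 hours after exposure to four concentrations up to 100 uM. An EC05 point of departure was derived.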

Experiment [9] can be described thus: CCTE_Mundy_HCI_Cortical_Synap_Neur_Matur_NeuriteSpotCountPerNeuriteLength: CCTE's Synaptogenesis and Neurite Maturation Assay in rat cortical cells for Neurite Spot Count per Neurite Length, Mundy Lab (AID 2284210). The method, boiled down:
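Read-out: synaptophysin puncta counted along MAP2-stained neurites, normalised to neurite length, by automated high-content imaging. Rat cortical cells; AraC DIV 5; chemical dosing DIV 7; termination DIV 12. DMSO baseline.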

A short description of experiment [10]: CCTE_Mundy_HCI_Cortical_NOG_NeuriteLength: CCTE's Neurite Outgrowth Assay in rat cortical cells for Neurite Length, Mundy Lab (AID 2284213).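 On AC50: neurites imaged about 48 to 50 h after chemical exposure began.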 The gist of the method: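 First, rat primary cortical cells were plated and, 2 h later, given test chemical as a 1/10 dilution. Finally, βIII-tubulin immunostaining enabled automated imaging of neurite length.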
The nature of experiment [11]: CCTE_Mundy_HCI_Cortical_Synap_Neur_Matur_NeuriteLength: CCTE's Synaptogenesis and Neurite Maturation Assay in rat cortical cells for Neurite Length, Mundy Lab (AID 2284214). The method, boiled down:
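Cultures of rat primary cortical cells received chemical at DIV 7 and were fixed at DIV 12, after glial arrest with AraC at DIV 5. Neurite length was measured by automated imaging of MAP2 immunofluorescence.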

Experiment [12] can be described thus: CCTE_Mundy_HCI_Cortical_Synap_Neur_Matur_NeuriteSpotCountPerNeuron: CCTE's Synaptogenesis and Neurite Maturation Assay in rat cortical cells for Neurite Spot Count per Neuron Count, Mundy Lab (AID 2284215). The gist of the method:
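Developing rat cortical neurons, with glia suppressed by AraC, are exposed to chemicals from DIV 7 to DIV 12. Automated fluorescence imaging of MAP2-labelled neurites and synaptophysin puncta yields a count per neuron, normalised against DMSO wells.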

The nature of experiment [13]: CCTE_Mundy_HCI_Cortical_Synap_Neur_Matur_SynapseCount: CCTE's Synaptogenesis and Neurite Maturation Assay in rat cortical cells for Synapse Count, Mundy Lab (AID 2284218). The gist of the method:
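Cells were plated, allowed 2 hr to attach, treated with AraC at DIV 5, then exposed to chemicals from DIV 7 until DIV 12. After fixation and MAP2/synaptophysin immunolabelling, synapses per neuron were quantified by automated imaging against DMSO.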

Experiment [14] can be described thus: CCTE_Mundy_HCI_hN2_NOG_NeuriteLength: CCTE's Neurite Outgrowth Assay in human hN2 cells for Neurite Length, Mundy Lab (AID 2284220; active means hit-call score of the fitted dose curve at least 0.9, where 1 is the maximum). The method, boiled down: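 Read-out is neurite length from high-content imaging of βIII-tubulin/Alexa Fluor-488-labelled neurons, referenced to DMSO controls.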
Experiment [15] is described as follows: CCTE_Mundy_HCI_Cortical_Synap_Neur_Matur_CellBodySpotCount: CCTE's Synaptogenesis and Neurite Maturation Assay in rat cortical cells for Cell Body Spot Count, Mundy Lab (AID 2284223). The method, boiled down:
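Chemicals were applied to AraC-treated rat primary cortical cells at DIV 7 and measured at DIV 12. Fixed cells were labelled for MAP2, synaptophysin and nuclei, and high-content imaging gave cell body synaptophysin spot counts per neuron relative to DMSO.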

The nature of experiment [16]: CCTE_Mundy_HCI_hNP1_Pro_ResponderAvgInten: CCTE's Proliferation Assay in human neuroprogenitor cells, Mundy Lab (AID 2284224; active means hit-call score of the fitted dose curve at least 0.9, where 1 is the maximum;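 further: human neural progenitor cells hNP1 derived from WA09 embryonic stem cells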). The gist of the method:
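Proliferation read as average intensity of BrdU-positive cells, imaged at 26.25 h post-dosing: chemical exposure started after 40–44 h culture, BrdU during final 4 h, paraformaldehyde fixation. Positive-direction fit relative to DMSO.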

Experiment [17] is described as follows: CCTE_Mundy_HCI_Cortical_Synap_Neur_Matur_BPCount: CCTE's Synaptogenesis and Neurite Maturation Assay in rat cortical cells for Branch Point Count, Mundy Lab (AID 2284211). The gist of the method: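 HCI read-out of branch points from MAP2/synaptophysin/Hoechst immunofluorescence; rat cortical cultures, AraC DIV 5, dosing DIV 7, fixed DIV 12; fit in positive direction vs DMSO baseline.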

The nature of experiment [18]: CCTE_Mundy_HCI_Cortical_NOG_NeuriteCount: CCTE's Neurite Outgrowth Assay in rat cortical cells for Neurite Count, Mundy Lab (AID 2284212).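 Further: cells fixed about two days after chemical exposure began.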 The gist of the method: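 Rat cortical primary cells; compound added 2 h post-plating, 1/10 dilution of working solution. Anti-betaIII-tubulin/AF488 ICC; ArrayScan neurite count vs DMSO.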
The nature of experiment [19]: CCTE_Mundy_HCI_Cortical_Synap_Neur_Matur_NeuriteCount: CCTE's Synaptogenesis and Neurite Maturation Assay in rat cortical cells for Neurite Count, Mundy Lab (AID 2284222). The method, boiled down: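 Chemical exposure runs DIV 7–12 in rat cortical cultures, glia suppressed by AraC at DIV 5; measurement is at DIV 12. Imaging-derived neurite counts are fitted against DMSO baseline.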

A short description of experiment [20]: CCTE_Mundy_HCI_hN2_NOG_NeuriteCount: CCTE's Neurite Outgrowth Assay in human hN2 cells for Neurite Count, Mundy Lab (AID 2284219; active means hit-call score of the fitted dose curve at least 0.9, where 1 is the maximum). The method, boiled down:
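In this morphology assay, hNP1-derived neurons received test chemical 2 h post-plating and were fixed two days later in warm paraformaldehyde/sucrose containing Hoechst 33342. Neurites, labelled by rabbit anti-βIII-tubulin (1:800) and Alexa Fluor-488 (1:500), were counted automatically.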

Each structure is given as a SMILES string. Where “and” joins values, the source holds several entries; their conditions need not be identical. Identical values can stand only once. Records with an inconclusive call do not appear. Some structures have more than one record in an assay (separate samples or runs), and their calls can disagree. Calls of active or inactive are those of the source. How the source made its calls, unless noted: active means hit-call score of the fitted dose curve at least 0.9, where 1 is the maximum; inactive means score below 0.9.

Tumor necrosis factor (Homo sapiens), sequence (P01375 whole entry, looked up): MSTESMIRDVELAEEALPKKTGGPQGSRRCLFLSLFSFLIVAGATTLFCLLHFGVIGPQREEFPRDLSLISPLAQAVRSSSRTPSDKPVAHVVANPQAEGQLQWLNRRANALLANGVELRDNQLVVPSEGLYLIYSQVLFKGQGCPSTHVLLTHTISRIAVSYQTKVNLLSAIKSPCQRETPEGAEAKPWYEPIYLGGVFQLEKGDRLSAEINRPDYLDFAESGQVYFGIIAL

For the molecule `OCCC(F)(F)C(F)(F)C(F)(F)C(F)(F)C(F)(F)C(F)(F)F`, the AC50 in experiment [1] was 30 µM (active); in experiment [4], 49.1 µM (active); in experiment [5] it was 43.1 µM (active); in [6], 41.4 µM (active). Also, the outcome in experiment [1], in [2], in [3], in experiment [4], in [5] and in [6] was inactive. Further, the result in experiment [7] was inactive.

For `NCC(F)(F)C(F)(F)C(F)(F)C(F)(F)C(F)(F)C(F)(F)C(F)(F)F`, the outcome in experiment [1], in [2], in [3], in experiment [4], in [5] and in [6] was inactive. Besides, the result in experiment [7] was inactive.

With `FC(F)(I)C(F)(F)C(F)(F)C(F)(F)C(F)(F)C(F)(F)I`, the concentration at half-maximal activity (AC50) is 25.6 µM (active) [middle of 5 runs] in experiment [1], 20.6 µM (active) [middle of 5 runs] in experiment [3], 21.2 µM (active) [middle of 5 runs] in [6] and 5.28 µM (active) [middle of 5 runs] in experiment [7].

On to `C[C@@H]1C[C@H]2[C@@H]3CCC4=CC(=O)C=C[C@]4(C)[C@@]3(F)[C@@H](O)C[C@]2(C)[C@@]1(O)C(=O)COP(=O)(O)O`, for which the AC50 was 0.485 µM (active) in [1]; 863 nM (active) and 1.34 µM (active) in [4]; 0.1 µM (active) in experiment [5]; 245 nM (active) and 100 nM (active) in [6]. Also, the outcome in experiment [1], in [2], in [3] and in [7] was inactive.

Take `c1ccc2c(c1)ccc1ccccc12`: the result in [8] was inactive.

For `CN1CCC[C@H]1c1cccnc1`, the molecule was classed as inactive in [9], in experiment [10], in experiment [11], in experiment [12], in experiment [13] and in experiment [14]. For the same molecule, in [15], the molecule was called inactive.

On to `OCCC(F)(F)C(F)(F)C(F)(F)C(F)(F)C(F)(F)C(F)(F)C(F)(F)C(F)(F)F`, for which the result in experiment [16] was inactive. The AC50 in experiment [1] is 43.4 µM (active) and 40.7 µM (active); in [2] it was 50.6 µM (active) and 53.6 µM (active); in experiment [3], 45.1 µM (active) and 45.8 µM (active); in experiment [4] it was 53.1 µM (active) and 52.6 µM (active); in experiment [5], 44.1 µM (active) and 43.9 µM (active); in experiment [6], 45.5 µM (active) and 41.3 µM (active). The AC50 in [7] was 13.4 µM (active) and 9.75 µM (active).

Regarding `CCCCCCCCCCCCCC[N+](C)(C)C`, the AC50 in experiment [1] was 11.5 µM (active); in experiment [2] it was 45.3 nM (active); in experiment [3], 2.81 µM (active); in [4] it was 4.27 µM (active); in experiment [5] it was 1.48 µM (active); in [6], 2.59 µM (active). The AC50 in experiment [7] is 3.84 µM (active).

For `c1ccc2cc3c(ccc4ccccc43)cc2c1`, the result in experiment [8] was inactive.

`C=C(C)C(=O)OCCC(F)(F)C(F)(F)C(F)(F)C(F)(F)C(F)(F)C(F)(F)F`: the call in experiment [16], in experiment [1], in experiment [2], in experiment [3], in experiment [4] and in experiment [5] was inactive. The outcome in experiment [6] and in experiment [7] was inactive.

Consider `c1ccc2c(c1)Cc1ccccc1-2`, for which the AC50 in [8] was 50 µM (active).

For `CC#C[C@]1(O)CC[C@H]2[C@@H]3CCC4=CC(=O)CCC4=C3[C@@H](c3ccc(N(C)C)cc3)C[C@@]21C`, the AC50 in [9] is 25.7 µM (active); in [17], 18.4 µM (active) and 27.4 µM (active); in experiment [18] it was 62 µM (active) and 24.4 µM (active); in experiment [10], 50 µM (active) and 23.6 µM (active); in experiment [11], 15.9 µM (active) and 27.7 µM (active); in [12] it was 13.3 µM (active) and 25.5 µM (active). Also, the AC50 is 0.216 µM (active) in experiment [8]; 13.3 µM (active) and 25.1 µM (active) in experiment [13]; 17.9 µM (active) and 23.1 µM (active) in experiment [19]; 16.7 µM (active) and 24.8 µM (active) in experiment [15]; 18 µM (active) and 23.2 µM (active) in experiment [16].

For the molecule `CC1=C(/C=C/C(C)=C/C=C/C(C)=C/C(=O)O)C(C)(C)CCC1`, the molecule was called inactive in [9], in experiment [12], in [13] and in experiment [15]. In addition, the AC50 was 6.25 µM (active) in [10], 12.1 µM (active) in experiment [20] and 0.417 µM (active) in [14].

(Values after PubChem BioAssay (EPA / NIEHS).)
